From PubChem BioAssay (NCATS)
Inconclusive results are not listed. Active and inactive are the calls of the source. Calls follow the shape of the dose curve; as a rule, active = well fitted curve in the direction sought with a large enough effect; inconclusive = small, poorly fitted or top-dose-only effect, or another doubt; inactive = no such curve, though single readings can be large; an effect the other way counts as inactive or inconclusive.

Key:
[1] = Confirmation and Secondary Assay for Modulators of Hemoglobin Beta Chain Splicing at IVS2 654 locus (AID 910);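 also: HeLa cells stably carrying EGFP split by mutant beta-globin IVS2-654 intron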
Procedure, shortened: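 HeLa cells stably expressing EGFP interrupted by β-globin IVS2-654 intron, seeded overnight in Opti-MEM/2% FCS, then treated 2 days at 37 °C. Restored splicing read as total peak GFP intensity per well by laser scanning cytometry (488 nm excitation, 500–520 nm emission); 500 nM antisense PNA as control.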

[2] = Cell Viability - LYMP2-001 (AID 921); also: series mostly up to about 92 µM; nearly all actives have a fitted effect of over 70% in size
Procedure, shortened: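 qHTS, 1536-well; lymphoblastoid cells, 24 hr compound, 37 C; ATP by CellTiter-Glo, 30 min RT; luminescence; Hill-fit AC50.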

[3] = Confirmation and Secondary Assay for Modulators of Hemoglobin Beta Chain Splicing at IVS2 705 locus (AID 930);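 also: HeLa cells stably expressing the EGFP-705 splicing reporter; GFP fluorescence per well restored by corrected splicing of the IVS2-705 intron in EGFP; series mostly up to about 46 µM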
Procedure, shortened: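 First, HeLa EGFP-705 cells are seeded at 500/well in Optimem with 2% FCS and left overnight. Next, compound or DMSO is added for 2 days. Finally wells are laser-scanned and total peak GFP intensity scored.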

[4] = MultiTox-Fluor Cytotoxicity Assay - LYMP1-001 - Dead Cells (AID 946)
Procedure, shortened: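 In this qHTS, 15 uM tetraoctylammonium bromide defined 100% and DMSO defined basal activity. Lymphoblastoid cells (LYMP1-001, 2500 per well) received compound for 16 hr at 37 C before a fluorogenic dead-cell substrate readout at 485/520 nm.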

[5] = MultiTox-Fluor Cytotoxicity Assay - LYMP1-001 - Live Cells (AID 947)
[6] = Cell Viability - LYMP1-002 - Assay at 16 hr (AID 948)
Procedure, shortened: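 Acute cytotoxicity is scored as a concentration-dependent fall in intracellular ATP in a human lymphoblastoid line (LYMP1-002) after 16 hr compound exposure at 37 C, measured by luciferase luminescence.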

[7] = MultiTox-Fluor Cytotoxicity Assay - LYMP1-002 - Live Cells (AID 955)
Procedure, shortened: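 Human lymphoblastoid LYMP1-002 cells, 2500/well in complete medium, rested 5 hr at 37 C, then exposed to compounds for 16 hr at 37 C. Live-cell protease cleavage of GF-AFC read by fluorescence (Ex/Em 405/510) after 60 min at room temperature; AC50 from Hill fits.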

[8] = MultiTox-Fluor Cytotoxicity Assay - LYMP1-002 - Dead Cells (AID 960); also: nearly all actives have a fitted effect of over 60% in size
Procedure, shortened: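 Human lymphoblastoid cells (LYMP1-002), 2500/well in complete medium, were exposed to compounds for 16 hr at 37 C. Dead-cell protease activity was read as bis-AAF-R110 fluorescence (Ex/Em 485/520), normalized to DMSO and 15 uM tetraoctylammonium bromide; AC50 from Hill fits.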

[9] = MultiTox-Fluor Cytotoxicity Assay - LYMP1-003 - Dead Cells (AID 961); also: nearly all actives have a fitted effect of over 70% in size
Procedure, shortened: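 Acute toxicity is scored as increased dead-cell protease activity in human lymphoblastoid LYMP1-003 cells after 16 h compound exposure in complete culture medium. Activity is normalized to DMSO basal and 15 uM tetraoctylammonium bromide as full response.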

[10] = MultiTox-Fluor Cytotoxicity Assay - LYMP1-003 - Live Cells (AID 962);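 also: cytotoxic hits lower the live-cell protease signal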
Procedure, shortened: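 LYMP1-003 human lymphoblastoid cells (2500/well) in complete medium were preincubated 5 hr at 37 C, then exposed to compounds for 16 hr at 37 C. Live-cell protease cleavage of GF-AFC read by fluorescence (Ex/Em 405/510); AC50 from Hill fits.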

[11] = Cell Viability - LYMP1-003 - Assay at 24 hr (AID 963)
Procedure, shortened: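 Human lymphoblastoid LYMP1-003 cells (2500/well) were rested 5 hr at 37 C, then exposed to compounds in complete medium for 24 hr at 37 C. Cellular ATP was quantified by CellTiter-Glo luminescence, and AC50 values came from Hill fits of concentration-response data.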

[12] = Cell Viability - LYMP1-003 - Assay at 40 hr (AID 964); also: series mostly up to about 92 µM; nearly all actives have a fitted effect of over 60% in size
Procedure, shortened: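 Human lymphoblastoid LYMP1-003 cells, 2500/well in complete medium, rested 5 hr at 37 C, then exposed to compounds for 40 hr at 37 C. Viability read as intracellular ATP by CellTiter-Glo luminescence; AC50 from Hill fits of concentration-response data.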

[13] = Cell Viability - LYMP2-003 (AID 965);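 also: cells exposed to compounds for 24 h before reading; nearly all actives have a fitted effect of over 50% in size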
Procedure, shortened: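 Acute cytotoxicity is scored as a concentration-dependent drop in intracellular ATP, measured by luciferase luminescence in human lymphoblastoid cells treated for 24 hours at 37 C. AC50 values derive from Hill-equation modelling.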

[14] = Cell Viability - LYMP2-004 (AID 966); also: nearly all actives have a fitted effect of over 65% in size
Procedure, shortened: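 Human lymphoblastoid cells (2500/well) in complete medium were treated with compounds for 24 hr at 37 C, then intracellular ATP was measured by CellTiter-Glo luminescence. AC50 values came from Hill-equation fits of concentration-response data.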

[15] = Cell Viability - LYMP2-005 (AID 967); also: series mostly up to about 92 µM
Procedure, shortened: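 qHTS viability screen in LYMP2-005 cells: 24 h at 37 C with compound, ATP luminescence via CellTiter-Glo, AC50 from Hill curves.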

[16] = Cell Viability - LYMP2-009 (AID 968); also: series mostly up to about 92 µM; nearly all actives have a fitted effect of over 55% in size
[17] = Cell Viability - LYMP2-011 (AID 969); also: nearly all actives have a fitted effect of over 60% in size
Procedure, shortened: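 Human lymphoblastoid cells (2500/well) were plated in complete medium, preincubated 5 hr at 37 C, then exposed to compounds for 24 hr at 37 C. Intracellular ATP was read by CellTiter-Glo luminescence, and AC50 came from Hill-equation concentration-response fits.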

[18] = Cell Viability - LYMP2-013 (AID 970); also: series mostly up to about 92 µM; nearly all actives have a fitted effect of over 55% in size
Procedure, shortened: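 Human lymphoblastoid cells, 2500/well, were preincubated 5 hr at 37 C, then treated with compounds for 24 hr at 37 C in complete medium. Intracellular ATP was read by CellTiter-Glo luminescence; AC50 from Hill-equation fits of concentration-response data.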

[19] = Cell Viability - LYMP2-015 (AID 971); also: nearly all actives have a fitted effect of over 55% in size
Procedure, shortened: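 Human lymphoblastoid cells (2500/well) in complete medium were preincubated 5 hr at 37 C, then compound-treated 24 hr at 37 C. Intracellular ATP was read by CellTiter-Glo luminescence after 30 min at room temperature; AC50 came from Hill-equation concentration-response fits.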

[20] = Cell Viability - LYMP2-017 (AID 972); also: series mostly up to about 92 µM; nearly all actives have a fitted effect of over 55% in size
Procedure, shortened: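 Human lymphoblastoid cells (2500/well) were seeded in complete medium, held 5 hr at 37 C, then exposed to compounds for 24 hr at 37 C. Intracellular ATP was read by CellTiter-Glo luminescence after 30 min at room temperature, with AC50 values from Hill-equation fits.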

[21] = Cell Viability - LYMP2-019 (AID 973); also: nearly all actives have a fitted effect of over 55% in size
Procedure, shortened: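 Human lymphoblastoid cells were seeded at 2500 cells/well, preincubated 5 hr at 37 C, then exposed to compounds for 24 hr at 37 C in complete medium. Intracellular ATP was measured by CellTiter-Glo luminescence; AC50 from Hill fits.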

[22] = Cell Viability - LYMP2-021 (AID 974)
Procedure, shortened: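 Human lymphoblastoid cells (2500/well) were preincubated 5 hr at 37 C, then exposed to compounds for 24 hr at 37 C in complete medium. Intracellular ATP was read by CellTiter-Glo luminescence; AC50 came from Hill-equation fits of concentration-response data.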

[23] = Cell Viability - LYMP2-023 (AID 975)
Procedure, shortened: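 Human lymphoblastoid cells (2500/well) were preincubated 5 hr at 37 C, then exposed to compounds for 24 hr at 37 C in complete medium. Cellular ATP was read by CellTiter-Glo luminescence, and AC50 came from Hill-equation fits.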

Measured: Potency

CCCCOC(=O)c1ccccc1C(=O)OCCCC
inactive: all assays above
